Experimental data from PubChem BioAssay (NCATS).
Records with an inconclusive call do not appear. A call without a number means that no potency is given here. Calls of active or inactive are those of the source. Calls come from the whole dose curve; as a rule, active = well fitted curve in the direction sought with a large enough effect; inconclusive = small, poorly fitted or top-dose-only effect, or another doubt; inactive = no such curve, though single readings can be large; an effect the other way counts as inactive or inconclusive.

Experiments:
[1] = target: Calcium and integrin-binding protein 1 (Homo sapiens) (UniProt Q99828); assay: Primary qHTS for Identification of Calcium Integrin Binding Protein 1 (CIB1) Competitor (AID 1508620); conditions: CIB1-GST / FITC-alphaIIb peptide fluorescence polarization; series mostly up to 57.7 µM;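 note: GST tagged CIB1 binding a fluorescein labelled alphaIIb integrin peptide tracer; top concentration of the series differs between compounds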
Outline: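 Fluorescence polarization competition: GST-tagged CIB1 (1 uM final) preincubated with compound 15 min at room temperature, then FITC-labelled alphaIIb peptide (100 nM final) added. After 15 min at room temperature, polarization read at Ex 480/Em 540.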

[2] = Primary qHTS for inhibitors of nuclear receptor binding SET domain protein 2 (NSD2) in an isogenic RCH-ACV NSD2 p.E1099K mutant (9B) (AID 1645876); conditions: RCH-ACV NSD2 E1099K (9B) viability, CellTiter-Glo, 72 h; series mostly up to 44.9 µM; note: nearly all actives have a fitted effect of over 70% in size
[3] = Primary qHTS for inhibitors of nuclear receptor binding SET domain protein 2 (NSD2) in an RCH-ACV wild type WT cells (2C) (AID 1645877); conditions: RCH-ACV (leukaemia line) NSD2 WT (2C) viability, CellTiter-Glo, 72 h; series mostly up to 44.9 µM; note: nearly all actives have a fitted effect of over 70% in size; note: potency is the fitted concentration of half-maximal effect

Sequence of Calcium and integrin-binding protein 1 (Homo sapiens) (Q99828 whole entry, looked up): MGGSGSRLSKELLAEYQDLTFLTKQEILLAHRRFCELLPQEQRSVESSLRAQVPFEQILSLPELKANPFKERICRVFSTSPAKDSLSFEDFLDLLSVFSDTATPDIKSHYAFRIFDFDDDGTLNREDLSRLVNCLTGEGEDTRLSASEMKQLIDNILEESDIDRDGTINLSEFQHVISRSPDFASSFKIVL

| Structure (SMILES) | Potency [1] | Potency [2] | Potency [3] |
| --- | --- | --- | --- |
| C=C(C)[C@@H]1CC[C@]2(C(=O)O)CC[C@]3(C)C(CCC4[C@]5(C)C(CC[C@]43C)C(C)(C)[C@@H](O)[C@@H]5C(=O)O)C12 (some centres undefined) | inactive | inactive | inactive |
| CC(=O)c1ccc(O[C@@H]2OC[C@@H](O)[C@H](O)[C@H]2O[C@]2(CO)O[C@H](CO)[C@@H](O)[C@@H]2O)c(O)c1 | inactive | inactive | inactive |
| C/C=C/C=C/C=C/C(=O)OC1C=C2C(O)OC(=O)[C@]2(O)[C@@]2(C)CCCC(C)(C)[C@H]12 (some centres undefined) | inactive | inactive | inactive |
| CC(C)=CCC(O)[C@](C)(O)C1[C@H](O)C[C@@]2(C)C3CC=C4C(C[C@H](O)[C@@H](O[C@@H]5O[C@H](CO)[C@@H](O)[C@H](O)[C@H]5O)C4(C)C)[C@]3(C)C(=O)C[C@]12C (some centres undefined) | inactive | inactive | inactive |
| C[C@H]1CCN2C[C@]34C[C@@]5(C(=O)Nc6c5ccc5c6OC=CC(C)(C)O5)C(C)(C)C3C[C@]12C(=O)N4C (some centres undefined) | inactive | inactive | inactive |
| C[C@]12CC/C(=N\OCC(=O)O)C=C1CC[C@@H]1[C@@H]2[C@@H](O)C[C@@]2(C)[C@H]1CC[C@]2(O)C(=O)CO | inactive | inactive | 9.16 µM (active) |
| C=CCc1ccc(O[C@@H]2O[C@H](CO)[C@@H](O)[C@H](O)[C@H]2O)c(O[C@@H]2O[C@H](CO)[C@@H](O)[C@H](O)[C@H]2O)c1 | inactive | inactive | inactive |
| O=C(C[C@@H]1C(C(=O)O)=CO[C@@H](O[C@@H]2O[C@H](CO)[C@@H](O)[C@H](O)[C@H]2O)/C1=C\CO)OCCc1ccc(O)c(O)c1 | inactive | inactive | inactive |
